The list is not random: actives were taken first. Their share in the collection is about 10%.
bCat KO growth: beta-catenin-lacking colon tumor cell growth suppression; HCT116 beta-catenin knockout viability, CellTiter-Glo, 60 h; hits give low values; viability, % at 10 µM; 1.5% of 140,000 active;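 active = viability at or under a set limit, the compound median less 4 SD, cut at about 6% in these data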;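 also: 0% = Hyamine 1622 control at 20 µM and 100% = untreated cell control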
Lmaj promast: reduces viability of Leishmania major promastigotes. resazurin fluorescence viability. inhibition, % at 10 µM. 9% of 200,000 active. AID 1063; in the data active = inhibition above about 50%;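 also: promastigotes grown with compound for 44 hours at 28 °C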
PTEN del growth: growth suppressors of cells with PTEN tumor suppressor deletion; HCT116 PTEN-null viability, CellTiter-Glo, 60 h; hits give low values; viability, % at 10 µM; 1.2% of 140,000 active; AID 827;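 active = viability at or below a set limit, 4 SD under the median of all tested compounds, cut at about 3.7% in these data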;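 also: PTEN knockout HCT116 line with beta catenin targeted HCT116 as companion control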
INS promoter inh: TRM-6 insulin promoter activity inhibition. TRM-6 cells (human fetal islet line), insulin promoter-eGFP reporter, imaging; reporter expression induced with tamoxifen. inhibition, % at 2 µM. 0.9% of 130,000 active;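 active = inhibition above the mean plus 3 SD, with well images judged a real hit on visual review, cut at about 60% in these data, passing the limit was not always enough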
ROMK primary: human ROMK K+ channel modulation, primary screen. P48048. Tet-inducible ROMK, thallium flux fluorescence; actives lie on both sides. B-score at 10 µM. 2% of 130,000 active. AID 1918;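 active = signal ratio slope over the read window, or its plate-corrected B-score, at least 3 SD from the plate mean, either direction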;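 also: B-score of the F/F0 ratio slope over 7 to 12 s after thallium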
Target sequence (P48048 whole entry, looked up): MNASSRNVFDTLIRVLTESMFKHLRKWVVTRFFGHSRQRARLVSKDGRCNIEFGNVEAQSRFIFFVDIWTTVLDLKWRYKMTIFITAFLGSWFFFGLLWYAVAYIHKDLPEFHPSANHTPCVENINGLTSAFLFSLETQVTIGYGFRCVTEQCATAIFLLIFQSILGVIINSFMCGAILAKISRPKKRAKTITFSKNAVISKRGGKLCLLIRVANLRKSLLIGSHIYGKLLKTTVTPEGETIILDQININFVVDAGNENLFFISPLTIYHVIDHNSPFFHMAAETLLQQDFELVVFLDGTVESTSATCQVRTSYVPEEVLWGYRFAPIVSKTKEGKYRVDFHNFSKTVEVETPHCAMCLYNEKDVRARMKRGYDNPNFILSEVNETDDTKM
p97 ATPase inh: human p97 ATPase inhibition. AID 1481. 0.42% of 220,000 active. inhibition, % at 8 µM. recombinant p97 ATPase, Kinase-Glo ATP luminescence, 3 h; in the data active = inhibition above about 15%;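 also: 0% = DMSO vehicle and 100% = wells lacking enzyme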
Numbers without * were called inactive; nt = not tested or not shown.

SMILES | bCat KO growth | Lmaj promast | PTEN del growth | INS promoter inh | ROMK primary | p97 ATPase inh
CC(Oc1ccc(Cl)cc1Cl)C(=O)Nc1ccc(OCC(=O)O)cc1 (centres undefined) | nt | -2 | nt | nt | 0.2 | 1
O=C(CSc1nnc2c(Cl)cc(Cl)cn12)N1CCN(c2ccc(F)cc2)CC1 | 89 | 53* | 87 | 19 | -0.23 | 1
Cc1nnc2sc(SCC(=O)Nc3cccc(Cl)c3)nn2c1=O | nt | 3 | nt | nt | 0.15 | -1
CN(C)c1ccc(N=C/C=C2\N(C)c3ccccc3C2(C)C)cc1 | 64 | 101* | 63 | -6 | nt | -5
O=C(/C=C/c1ccccc1)OCc1cnc(Cl)s1 | nt | -8 | nt | 38 | -0.32 | -5
O=S(Cc1ccc(Br)cc1)Cc1nnc(SCc2c(Cl)cccc2Cl)n1-c1ccccc1 (centres undefined) | 35 | 96* | 48 | -23 | nt | -2
COc1ccc(Cc2[nH]n3c(=O)cc(C(C)C)nc3c2-c2ccccc2)cc1 | nt | 97* | nt | -49 | 0.02 | 1
CC1CCC(C(C)C)C2=C1C(C#N)(C#N)C(C#N)(C#N)C(c1ccccc1)N2 (centres undefined) | 82 | 100* | 87 | -27 | nt | 11
CCc1ccc(OCCOCC(O)CN(CCO)CCO)cc1 (centres undefined) | 100 | -6 | 103 | 40 | 0.25 | -4
O=C(O)c1cn[nH]c1-c1cccc([N+](=O)[O-])c1 | nt | -7 | nt | nt | -0.11 | 6
COc1ccc(S(=O)(=O)NCc2cc(-c3ccccc3Cl)no2)cc1 | nt | -4 | nt | -164 | -1.7 | -4
COc1cccc(N(C(=O)Cn2nnc(-c3ccc(C)cc3)n2)C(C(=O)NC(C)(C)C)c2c[nH]c3ccccc23)c1 (centres undefined) | 74 | 20 | 76 | -30 | nt | 2
CCc1ccc(/C=C/C(=O)c2cc(Br)ccc(=O)c2O)cc1 | 5.1* | 11 | 7 | -3 | 1.5 | 4
Cn1c(O)c(C=NC(CC(N)=O)C(=O)O)c(=O)n(C)c1=O (centres undefined) | 101 | -4 | 104 | 6 | nt | 1
CC(C)CCN1CCN(Cc2nc(-c3ccc(F)cc3)cs2)CC1CCO (centres undefined) | nt | 82* | nt | nt | nt | -4
CCC(c1nnnn1CCc1ccccc1)N(Cc1ccco1)Cc1cc2c(C)ccc(C)c2[nH]c1=O (centres undefined) | 42 | 87* | 27 | -32 | nt | -7
CCOc1ccc(NC(=O)CC2C(=O)N(c3ccccc3)C(=O)N2Cc2ccco2)cc1 (centres undefined) | nt | 5 | nt | -61 | 0.2 | 2
Cc1cc(C)cc(NC(=O)CCN2CCCC2)c1 | nt | -4 | nt | nt | 0.12 | 6
O=C(CNC(=O)c1cccc(F)c1)N/N=C/c1ccc([N+](=O)[O-])s1 | nt | 100* | nt | -7 | -0.67 | 1
C/C(=N\NC(=O)CN(c1ccccc1Br)S(C)(=O)=O)c1ccc2c(c1)OCCO2 | 94 | 51* | 109 | 18 | nt | 4
O=C(COc1ccccc1)NCC(=O)Nc1cccc(S(=O)(=O)NC2=NCCC2)c1 | nt | -2 | nt | 13 | 0.57 | 5
C=C(C)CNC(=S)N/N=C/C1=CCC2CC1C2(C)C (centres undefined) | 57 | 100* | 58 | nt | nt | 1
CC(C)C(=O)OCc1cn(-c2ccc(Cl)c(Cl)c2)nn1 | nt | -8 | nt | 33 | -0.42 | 3
CCOc1ccc(N2CC(C(=O)Nc3ccccc3N3CCOCC3)CC2=O)cc1 (centres undefined) | 94 | 77* | 87 | 20 | 0.69 | -1
CCOc1ccc(OCCCCn2ccnc2)cc1 | 75 | 4 | 98 | -15 | 0.26 | 1
SMILES | bCat KO growth | Lmaj promast | PTEN del growth | INS promoter inh | ROMK primary | p97 ATPase inh
COc1cc(C(=O)Oc2c(CN3CCOCC3)cc(Cl)c3cccnc23)cc(OC)c1OC | 2.4* | 100* | 1.5* | nt | nt | -1
CN1CCN(c2ccc(Cl)cc2NC(=O)c2ccc(S(=O)(=O)N(C)C)cc2)CC1 | 84 | 100* | 90 | nt | -0.48 | -1
CCOc1ccccc1CN1CCN(C/C=C/c2ccc(OC)cc2)CC1CCO (centres undefined) | nt | 30 | nt | nt | -1.5 | -7
CN(C)S(=O)(=O)c1cccc(-c2nnc3n2CCCCC3)c1 | nt | nt | nt | nt | nt | 6
Brc1cccc(OCCCCN2CCCCC2)c1 | 72 | 98* | 91 | 23 | -2.4 | 3
CCOC(=O)C(C)Sc1nc(-c2ccco2)cc(C(F)(F)F)c1C#N (centres undefined) | 71 | 15 | 72 | nt | nt | 0
CCS(=O)(=O)c1ccc2oc(Nc3cccc(OC)c3)nc2c1 | nt | 4 | nt | nt | -0.065 | 0
Cc1ccc(C)[n+](CC(=O)c2ccc(-c3ccccc3)cc2)c1 | nt | 70* | nt | 33 | 0.54 | 4
Nc1c(S(=O)(=O)c2cccc(Cl)c2)c2nc3ccccc3nc2n1/N=C/c1ccc(O)c(O)c1 | 1.1* | 100* | 1.5* | nt | nt | 8
O=C(Nc1cccc(Cl)c1)N1CCN(c2ncccn2)CC1 | 86 | 1 | 95 | -26 | nt | 3
O=C(COC(=O)c1ccccc1Br)NCc1ccccc1 | 93 | 60* | 96 | -41 | nt | 5
Cc1ccn2c(Nc3ccccc3)c(-c3ccccn3)nc2c1 | nt | 101* | nt | 25 | -0.26 | -3
O=C(COC(=O)/C=C/C(=O)OCC(=O)NC12CC3CC(CC(C3)C1)C2)NC12CC3CC(CC(C3)C1)C2 | 88 | -2 | 92 | 19 | 0.65 | -5
CCCC(=O)Nc1sc(C)c(C)c1C#N | nt | -2 | nt | nt | -0.81 | 5
Cc1cc(OCCOCCNC(C)C)cc(C)c1Cl | 5.6* | 98* | 17 | nt | 0.94 | -2
O=C1/C(=C/c2cccnc2)SC(=S)N1C1CCS(=O)(=O)C1 (centres undefined) | 23 | 92* | 19 | -36 | -2.1 | 4
O=C1CCN(C(=O)c2cccs2)c2ccccc21 | 93 | -3 | 96 | 10 | -0.17 | 3
CCc1nnc(NC(=O)C2Cc3ccccc3CN2S(=O)(=O)c2cccs2)s1 (centres undefined) | 60 | 53* | 72 | -14 | nt | 4
Cc1ccc(-c2nc3ncccc3o2)cc1NC(=O)c1ccccc1 | nt | nt | nt | nt | nt | 0
Cc1nn(-c2ccccc2)c(N2CCCC2)c1/C=N/NC(=O)c1cc2ccccc2cc1O | 42 | -9 | 39 | nt | nt | 4
Cc1ccc(S(=O)(=O)C2(C(=O)N3CCN(c4cc(C)ccc4C)CC3)CC2)cc1 | nt | 72* | nt | -93 | -0.47 | -4
O=C1NC(=S)N/C1=C/c1cc([N+](=O)[O-])ccc1O | 98 | -8 | 96 | 14 | -0.44 | 9
OCCN(CCO)CC(O)COc1ccc(Br)cc1 (centres undefined) | nt | nt | nt | nt | -0.18 | 4
Fc1ccccc1OCCCN1CCOCC1 | 94 | 51* | 92 | nt | nt | 10
CC(=O)Nc1ccc(OCC(=O)NC(C)c2ccc(F)cc2)cc1 (centres undefined) | nt | -7 | nt | 17 | 0.017 | 1

Screening results: PubChem BioAssay, several laboratories
